KB-3-1 cytotox = qHTS assay for MDR1-selective chemotherapeutics: Primary screen using the parental adenocarcinoma cell KB-3-1 | 400,000 compounds, 1.4% hits | AID 1347075, 2019 | KB-3-1 viability, CellTiter-Glo ATP luminescence, 72 h | Potency, µM (doses to about 46.1 µM), hits mostly cytotoxic; also: nearly all actives have a fitted effect of over 60% in size
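Cells are dispensed, compounds pinned in, plates held at 37 °C for 72 h, then CellTiter-Glo is added and luminescence read after 10 minutes. Cell line: parental KB-3-1 in phenol-red-free DMEM, 10% FBS.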
Giardia killer = Small Molecules that selectively kill Giardia lamblia: qHTS | Giardia lamblia trophozoite viability | activity change, % at 7.66 µM, hits read low | 340,000 compounds, 0.15% hits; in the data active = activity change below about -80%; inconclusive = between about -30% and that limit;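 also: parasites exposed to compound for two days anaerobically before the ATP read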
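Each well holds 100 Giardia trophozoites and compound. After two days (48 hrs) at 37 deg C in anaerobic conditions, ATP is quantified by luminescence.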
ASM inhibitor = Inhibitors of Secretory Acid Sphingomyelinase (S-ASM): qHTS; Sphingomyelin phosphodiesterase (Homo sapiens), P17405; placental ASM, HMU-PC fluorogenic substrate, 60 min; Potency, µM (titrated, usually from 57.5 µM), usual class: inhibitors; 340,000 compounds, 0.006% hits; AID 504937, 2011
Target sequence (P17405 47-631 limits assumed): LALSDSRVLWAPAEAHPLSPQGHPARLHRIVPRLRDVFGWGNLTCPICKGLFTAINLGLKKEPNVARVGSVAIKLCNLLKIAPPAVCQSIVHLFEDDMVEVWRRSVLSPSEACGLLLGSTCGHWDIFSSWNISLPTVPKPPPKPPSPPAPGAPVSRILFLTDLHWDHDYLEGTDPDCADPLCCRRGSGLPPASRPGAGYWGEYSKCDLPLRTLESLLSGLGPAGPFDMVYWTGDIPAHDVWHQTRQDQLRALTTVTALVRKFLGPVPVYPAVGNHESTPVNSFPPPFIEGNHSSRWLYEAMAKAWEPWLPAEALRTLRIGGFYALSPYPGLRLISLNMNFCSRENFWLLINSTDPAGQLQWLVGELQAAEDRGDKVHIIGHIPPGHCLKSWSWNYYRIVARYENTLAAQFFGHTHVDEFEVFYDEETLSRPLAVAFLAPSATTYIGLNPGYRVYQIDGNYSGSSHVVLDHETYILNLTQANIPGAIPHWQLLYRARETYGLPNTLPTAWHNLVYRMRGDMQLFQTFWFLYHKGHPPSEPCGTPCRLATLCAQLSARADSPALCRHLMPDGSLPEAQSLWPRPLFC
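HMU-PC0 cleavage (9 uM final) by human placental ASM, 60 min at 37 °C following 10 min compound exposure at RT; stopped at pH 10, fluorescence Ex 386/Em 447 nm.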
SW480 rerep = A quantitative high throughput screen for small molecules that induce DNA re-replication in SW480 colon adenocarcinoma cells; Potency, µM (titrated, usually from 46.1 µM), hits mostly activators; SW480 DNA re-replication, Hoechst DNA content imaging, 48 h; 340,000 compounds, 1.8% hits; also: nearly all actives have a fitted effect of over 55% in size
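SW480 cells exposed to compounds for 48 hr at 37 C, 5% CO2, then Hoechst-stained 40 min. Nuclear DNA content imaged by fluorescence scanning (405 nm excitation, 500-530 nm emission); re-replication scored as increased high-intensity nuclei.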
KB-V1 cytotox = qHTS assay for MDR1-selective chemotherapeutics: Primary screen using the drug-selected MDR subline cells KB-V1; KB-V1 MDR cells viability, CellTiter-Glo, 72 h; Potency, µM (highest dose often 46.1 µM), most hits filed as cytotoxic; 400,000 compounds, 3.4% hits; AID 1347076, 2019; also: nearly all actives have a fitted effect of over 60% in size
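Potencies derive from concentration-effect curves fitted to normalized luminescence (CellTiter-Glo) of KB-V1 cells treated for 72 h at 37 degrees C in phenol-red-free DMEM containing 10% FBS.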
MCF10A rerep = A quantitative high throughput screen for small molecules that induce DNA re-replication in MCF 10a normal breast cells; MCF 10A DNA re-replication, Hoechst nuclear intensity, 48 h; Potency, µM (top dose mostly 46.1 µM), usual class: activators; 350,000 compounds, 2.9% hits; AID 624296, 2012; also: nearly all actives have a fitted effect of over 50% in size
A number is an active result; - = inactive; ? = inconclusive; . = not tested or not shown; [ ] = another dose, or the depositor's remark. Compounds with a hit are over-represented: about 6.9% of the library has one in this group of screens. Unless noted, calls follow the shape of the dose curve; as a rule, active = well fitted curve in the direction sought with a large enough effect; inconclusive = small, poorly fitted or top-dose-only effect, or another doubt; inactive = no such curve, though single readings can be large; an effect the other way counts as inactive or inconclusive.

SMILES | KB-3-1 cytotox | Giardia killer | ASM inhibitor | SW480 rerep | KB-V1 cytotox | MCF10A rerep
CCCSCCCNC(=O)c1ccc2nc(Cc3ccccc3)oc2c1 | - | . | . | . | - | .
Cc1ccc(Nc2cc(C)c3ccc(O)cc3n2)cc1C | ? | - | - | ? | - | 23µM
Cc1ccccc1N(CC(=O)N/N=C/c1ccc(Cl)cc1)C(=O)c1ccccc1 | ? | - | - | ? | 21µM | 26µM
CN=c1scc(-c2ccccc2F)n1/N=C/c1ccc(O)c(O)c1O | ? | -103.4 | - | ? | - | -
[O-][n+]1c2ccccc2cc2ccccc21 | - | - | - | 18µM | - | 18µM
Cc1nc2ncccn2c1-c1csc(Nc2ccc(N(C)C)cc2)n1 | 0.012µM | - | - | ? | ? | ?
COc1cc(OC)c(/C=C/c2cc3c4ccccc4ccc3[n+](C)c2)c(OC)c1 | 8.2µM | . | . | . | - | .
COc1cc(/C=c2\s/c(=C\C(=O)C(C)(C)C)[nH]c2=O)cc(OC)c1OC | - | - | - | 4.11µM | ? | 18.4µM
Cc1ccc(-c2csc(NC(=O)CN3CC(C)OC(C)C3)n2)cc1 (configuration not stated) | 23µM | - | - | ? | ? | 18µM
CCN(CC)S(=O)(=O)c1cc(C(=O)Nc2ccc(Cl)cn2)ccc1C | - | - | - | - | 9.2µM | -
NS(=O)(=O)c1cccc(NC(=O)CSc2nnnn2-c2ccccc2)c1 | - | - | - | - | ? | ?
CCCn1c(SC(C(=O)Nc2cccc(OC)c2)c2ccccc2)nc2ccccc2c1=O (configuration not stated) | - | - | - | ? | - | -
COc1ccc(NC(=O)c2ccc(-c3nc(CSc4ccccc4)c(C)o3)cc2)c(OC)c1 | - | . | . | . | - | .
COc1ccccc1N1CCN(c2c(CN3CCCC3)c(=O)oc3ccccc23)CC1 | - | . | . | . | - | .
COc1cc(C=O)cc(OC)c1[N+](=O)[O-] | - | . | . | . | - | .
CCN(C(=O)C(C)N1C(=O)/C(=C/c2ccco2)SC1=S)C1CCS(=O)(=O)C1 (configuration not stated) | ? | - | - | 4.11µM | - | -
CCOc1ccc(NC(=O)c2nc3nc(C)cc(C(F)F)n3n2)cc1 | - | . | . | . | - | .
C=C[C@@H]1c2cc(C)ccc2N(S(=O)(=O)c2ccc(C)cc2)[C@H](c2ccc(C(=O)OC)cc2)C1(C#N)C#N | - | . | . | . | - | .
Cc1oc2ncnc(N3CCCCC3)c2c1C(=O)NCC1CCN(Cc2ccc(F)cc2)CC1 | - | . | . | . | - | .
CCC(C)(C)c1ccc(OCCCC[n+]2cccc(C)c2)c(C(C)(C)CC)c1 | 3.3µM | - | - | ? | - | ?
CC(C)OCCCn1c(=NC(=O)c2ccncc2)c(C#N)cc2c(=O)n3ccccc3nc21 | - | - | - | - | - | -
O=C(N=Nc1c(O)[nH]c2ccccc12)c1ccc2c(c1)OCO2 | - | -82 | - | - | - | -
C(=C\CSc1nnnn1-c1ccccc1)/CSc1nnnn1-c1ccccc1 | - | - | - | - | ? | -[0.0737 µM]
CCOc1ccc(/C=C/c2[nH]c(=O)[nH]c(=O)c2[N+](=O)[O-])cc1 | - | - | - | - | - | ?
Cc1ccc(Nc2nc(CSc3nnc(-c4ccccc4C)n3C)cs2)cc1 | ? | - | - | - | 6.5µM | ?
SMILES | KB-3-1 cytotox | Giardia killer | ASM inhibitor | SW480 rerep | KB-V1 cytotox | MCF10A rerep
CCOC(=O)C1=C(C)NC(C)=C(C(=O)OCC)C1c1ccc(OC)c(OC)c1 | - | . | . | . | - | .
CCc1ccc(NC(=O)c2cc(S(=O)(=O)N3CCCCCC3)ccc2F)cc1 | - | . | . | . | - | .
CO/N=C(/CNC(=O)c1ccccc1Cl)c1ccc(Cl)cc1 | - | - | - | - | 23µM | -
CCOC(=O)c1cccc(NC(=O)/C=C/c2ccc3c(c2)OCO3)c1 | 10µM | - | - | - | ? | 9.2µM
CC(C)c1nnc(NC(=O)c2nc(S(=O)(=O)Cc3ccccc3F)ncc2Cl)s1 | ? | ? | - | - | - | 0.73µM
O=C(Cc1c(F)c(F)c(F)c(F)c1F)Nc1nc(-c2ccccc2)cs1 | ? | - | - | - | ? | 18µM
